{
  "source": "the supplement of paper PMC8728848",
  "experiment_in_all_cases": "glycan array binding signal (z-score within array); higher = stronger binding",
  "settings_in_all_cases": "glycan notation: IUPAC condensed, linker removed",
  "key": {"Gal6S(b1-3)GlcNAc": {"target": "Gal6S(b1-3)GlcNAc", "procedure,_shortened": "(§1)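 Columns mapping to the same glycan were averaged after glycan names were converted to IUPAC-condensed notation. The data come from 3228 arrays in the Consortium for Functional Glycomics database, limited to those with an available protein sequence. Binding is reported as a within-array Z-score averaged across arrays of one protein sequence and across linkers.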"}, "GalNAc(b1-4)GlcNAc": {"target": "GalNAc(b1-4)GlcNAc", "procedure,_shortened": "as §1"}, "Glc(b1-4)Glc": {"target": "Glc(b1-4)Glc", "procedure,_shortened": "as §1"}, "Glc(b1-6)Glc": {"target": "Glc(b1-6)Glc", "procedure,_shortened": "as §1"}, "[1]": {"target": "Man(a1-2)Man(a1-3)[Man(a1-2)Man(a1-6)]Man", "procedure,_shortened": "as §1"}, "[2]": {"target": "Man(a1-2)Man(a1-6)[Man(a1-3)]Man(a1-6)[Man(a1-2)Man(a1-2)Man(a1-3)]Man(b1-4)GlcNAc(b1-4)GlcNAc", "procedure,_shortened": "as §1"}, "[3]": {"target": "Neu5Ac(a2-3)Gal(b1-3)GalNAc(b1-4)[Neu5Ac(a2-3)]Gal(b1-4)Glc", "procedure,_shortened": "as §1"}, "[4]": {"target": "Neu5Ac(a2-3)Gal(b1-3)GlcNAc", "procedure,_shortened": "as §1"}, "[5]": {"target": "Neu5Ac(a2-3)Gal(b1-3)[Neu5Ac(a2-6)]GalNAc", "procedure,_shortened": "as §1"}, "[6]": {"target": "Neu5Ac(a2-3)Gal(b1-4)GlcNAc(b1-3)Gal(b1-4)[Fuc(a1-3)]GlcNAc", "procedure,_shortened": "as §1"}, "[7]": {"target": "Neu5Ac(a2-3)Gal(b1-4)[Fuc(a1-3)]GlcNAc(b1-3)Gal", "procedure,_shortened": "as §1"}, "[8]": {"target": "Neu5Ac(a2-3)Gal(b1-4)[Fuc(a1-3)]GlcNAc(b1-3)Gal(b1-4)[Fuc(a1-3)]GlcNAc(b1-3)Gal(b1-4)[Fuc(a1-3)]GlcNAc", "procedure,_shortened": "as §1"}, "[9]": {"target": "Neu5Ac(a2-3)Gal6S(b1-4)[Fuc(a1-3)]GlcNAc", "procedure,_shortened": "as §1"}, "[10]": {"target": "Neu5Ac(a2-3)[Neu5Ac(a2-6)]GalNAc", "procedure,_shortened": "as §1"}, "[11]": {"target": "Neu5Ac(a2-8)Neu5Ac(a2-3)[GalNAc(b1-4)]Gal(b1-4)Glc", "procedure,_shortened": "as §1"}},
  "note": "The sample as a whole holds a higher share of the strongest signals than the screen did.",
  "data": [
    {"binder": "CCL1 (Coprinopsis cinerea) (protein) MDTQAKPPAGRYVIYNRVLSPNGEKLALTYPGYQREALTLTPLHHSANQIWILNNWDATTSSLTPETARNTQVGWGSGNVPIVLPPGNYVWTLASSAGGYIIQDGGKTVYWNAGEAVANTKVSIGGDNGLQARWIFERV", "values": [
      {"measurement": "glycan array binding signal (z-score)", "setting": "Gal6S(b1-3)GlcNAc", "value": -0.152},
      {"measurement": "glycan array binding signal (z-score)", "setting": "GalNAc(b1-4)GlcNAc", "value": -0.159},
      {"measurement": "glycan array binding signal (z-score)", "setting": "Glc(b1-4)Glc", "value": -0.115},
      {"measurement": "glycan array binding signal (z-score)", "setting": "Glc(b1-6)Glc", "value": -0.128},
      {"measurement": "glycan array binding signal (z-score)", "setting": "[1]", "value": -0.124},
      {"measurement": "glycan array binding signal (z-score)", "setting": "[2]", "value": -0.138},
      {"measurement": "glycan array binding signal (z-score)", "setting": "[3]", "value": -0.132},
      {"measurement": "glycan array binding signal (z-score)", "setting": "[4]", "value": -0.117},
      {"measurement": "glycan array binding signal (z-score)", "setting": "[5]", "value": 1.63},
      {"measurement": "glycan array binding signal (z-score)", "setting": "[6]", "value": -0.148},
      {"measurement": "glycan array binding signal (z-score)", "setting": "[7]", "value": 3.29},
      {"measurement": "glycan array binding signal (z-score)", "setting": "[8]", "value": 1.58},
      {"measurement": "glycan array binding signal (z-score)", "setting": "[9]", "value": 1.5},
      {"measurement": "glycan array binding signal (z-score)", "setting": "[10]", "value": -0.149},
      {"measurement": "glycan array binding signal (z-score)", "setting": "[11]", "value": -0.127}
    ]}
  ]
}
